Sampled rows, rich in hits. Any-hit rate of the full collection: about 10%.
HP1b binding inh: HTS for Inhibitors of HP1-beta Chromodomain Interactions with Methylated Histone Tails; Potency, µM (series often up to 114 µM), usual class: inhibitors; Chromobox protein homolog 1 (Homo sapiens), P83916; AlphaScreen HP1-beta / biotin-H3K9me3 peptide binding; hit rate 0.56% among 390,000; also: nearly all actives have a fitted effect of over 70% in size
Target sequence (P83916 whole entry, looked up): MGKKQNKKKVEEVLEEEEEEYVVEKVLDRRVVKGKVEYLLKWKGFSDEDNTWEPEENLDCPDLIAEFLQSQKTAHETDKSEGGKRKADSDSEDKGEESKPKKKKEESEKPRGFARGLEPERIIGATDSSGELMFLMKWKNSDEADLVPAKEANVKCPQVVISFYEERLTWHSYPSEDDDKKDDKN
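Compound inhibition of the preformed complex between 50 nM HP1-beta and 50 nM biotinylated H3K9me3 peptide was read by AlphaScreen. Buffer was PBS pH 7.4 with 0.01% Tween-20. Incubations ran 30 min at room temperature, with 10 ug/mL donor/acceptor beads.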
CtBP-E1A blk: qHTS Assay for Inhibitors of the CtBP/E1A Interaction; hit rate 0.49% among 340,000; AID 651724, 2012; AlphaScreen GST-E1A/His-CtBP binding, 1536-well; hits give low values; CtBP / adenovirus E1A interaction (AlphaScreen); activity change, % (test concentration not listed); in the data active = activity change below about -65%; inconclusive = mostly about -30% to -63%
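In 5 uL wells, 23 nL compound meets equimolar GST-E1A and His-CtBP (5X stock 125 nM each) for 2 h, 37 °C. Beads (5X, 50 ug/mL) then 1 h, 37 °C, dark.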
G9a inh: qHTS Assay for Inhibitors of Histone Lysine Methyltransferase G9a. Histone-lysine N-methyltransferase EHMT2 (Homo sapiens), Q96KQ7. G9a H3K9 monomethylation, AlphaScreen, 2 h. hit rate 8.8% among 350,000. AID 504332, 2011. Potency, µM (highest dose often 102 µM), usual class: inhibitors; also: nearly all actives have a fitted effect of over 75% in size
Target sequence (Q96KQ7 913-1193 limits assumed): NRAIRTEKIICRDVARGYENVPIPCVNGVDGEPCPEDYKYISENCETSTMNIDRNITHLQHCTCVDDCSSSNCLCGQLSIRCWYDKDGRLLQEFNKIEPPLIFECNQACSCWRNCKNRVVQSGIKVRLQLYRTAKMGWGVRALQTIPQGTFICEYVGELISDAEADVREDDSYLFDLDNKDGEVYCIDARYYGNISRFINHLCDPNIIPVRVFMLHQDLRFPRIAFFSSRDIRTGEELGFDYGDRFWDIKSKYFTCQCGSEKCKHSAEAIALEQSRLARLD
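Using a bead-based AlphaScreen, monomethylated H3K9 product from 2 h room-temperature reactions (G9a 20 nM, peptide 500 nM, SAM 20 uM) was detected with 0.5 ug/mL rabbit anti-H3K9me1 antibody.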
BAZ2B block: qHTS Assay for Inhibitors of BAZ2B. Bromodomain adjacent to zinc finger domain protein 2B (Homo sapiens), Q9UIF8. Potency, µM (top dose mostly 114 µM), usual class: inhibitors. AlphaScreen BAZ2B-H3K14Ac peptide displacement. hit rate 4.4% among 360,000; also: nearly all actives have a fitted effect of over 60% in size
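AlphaScreen luminescence quantifies BAZ2B engagement of H3K14Ac peptide; the protein and biotinylated peptide are both at 50 nM final, buffer PBS pH 7.4 with 0.01% Tween-20, all steps at room temperature.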
Six1-Eya2 inh: qHTS Assay for Inhibitors of the Six1/Eya2 Interaction. Homeobox protein SIX1 (Homo sapiens) + Protein phosphatase EYA2 (Homo sapiens), …. hit rate 0.56% among 360,000. activity change, % (test concentration not listed). AlphaScreen GST-Six1/His-Eya2 binding, biochemical; hits give low values; in the data active = activity change below about -65%; inconclusive = mostly about -30% to -63%
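AlphaScreen with GST-Six1 and His-Eya2 (5X mix: 250 nM and 500 nM), glutathione donor and nickel acceptor beads; buffer 50 mM Tris pH 8.0, 300 mM NaCl, 1 mM TCEP; 1 h at 37 C in the dark.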
JMJD2A Tudor: qHTS Assay for Inhibitors of JMJD2A-Tudor Domain; Lysine-specific demethylase 4A (Homo sapiens), O75164; Potency, µM (doses to about 114 µM), most hits filed as inhibitors; AlphaScreen JMJD2A-Tudor / H3K4me3 peptide binding; AID 504339, 2011; hit rate 4.4% among 390,000; also: nearly all actives have a fitted effect of over 50% in size
Large screens that a line does not name were inactive. Unless noted, calls follow the shape of the dose curve; as a rule, active = well fitted inhibition curve with a large enough effect; inconclusive = small, poorly fitted or top-dose-only effect; inactive = no such curve, though single readings can be large or run the other way.

Cc1ccc(Nc2nnc(SCC3CCCCO3)s2)cc1 (centres undefined)	G9a inh 39.8µM
O=C1/C(=C\c2ccc(C(F)(F)F)cc2)CSc2sccc21	none (no result: HP1b binding inh, CtBP-E1A blk)
CC(C)Oc1ccc(CNC(=O)Cn2c(-c3cccs3)cc3ccccc32)cc1	none (no result: CtBP-E1A blk, Six1-Eya2 inh)
Cc1ccc(CNC(=O)CS(=O)Cc2nc(-c3ccccc3C)oc2C)cc1 (centres undefined)	G9a inh 50µM
O=C1C(=O)N(CC2CCCO2)C(c2ccccc2[N+](=O)[O-])/C1=C(/O)c1ccccc1 (centres undefined)	G9a inh 32µM, BAZ2B block inconclusive (no result: CtBP-E1A blk)
COc1ccc(OC)c(NC(=O)c2nc(S(=O)(=O)Cc3ccc(F)cc3)ncc2Cl)c1	G9a inh 7.1µM, BAZ2B block inconclusive, JMJD2A Tudor inconclusive (no result: CtBP-E1A blk, Six1-Eya2 inh)
CC(C)c1ccc(NC(=O)c2cn(C3CCCCC3)c(=O)c3c2c2ccccc2n3C)cc1	none (no result: CtBP-E1A blk, Six1-Eya2 inh)
COc1ccc(CCN2C(=O)COc3ccccc3C2C(=O)Nc2c(C)cccc2C)cc1OC (centres undefined)	none (no result: HP1b binding inh, G9a inh, BAZ2B block, JMJD2A Tudor)
COc1ccc(C(=O)NC(=S)NNC(=O)c2ccco2)cc1	none
O=C(O)CN1C(=O)C2C3CC(C2C1=O)C1C(c2ccccc2)c2sc(=O)[nH]c2SC31 (centres undefined)	none
CCCCn1c(=O)[nH]c(=O)c2c1nc(-c1ccc([N+](=O)[O-])cc1)n2CC	G9a inh inconclusive
CCN1CCN(c2ccc(S(=O)(=O)N3CCOCC3)cc2NC(=O)c2sccc2C)CC1	G9a inh 12.6µM
COc1cc([N+](=O)[O-])cc(/C=N/NC(=O)Cn2nccc2C)c1O	CtBP-E1A blk -94, BAZ2B block 45µM, Six1-Eya2 inh -88
O=C(O)c1ccc2c(c1)C(=O)N([C@H](Cc1ccc(Cl)cc1)C(=O)O)C2=O	none (no result: HP1b binding inh, CtBP-E1A blk, Six1-Eya2 inh)
COc1ccc(-c2sc3ccccc3c2-c2ccc(O)cc2)cc1	none (no result: G9a inh, BAZ2B block)
CCCC(=O)Nc1ccccc1NC(=O)c1ccc(OC(C)=O)cc1	none (no result: G9a inh)
O=C(NCc1ccccn1)C(=O)C1C(=O)Nc2ccccc21 (centres undefined)	G9a inh 50.1µM, BAZ2B block 79.4µM
O=c1[nH]c(=S)[nH]nc1Cc1ccc(Cl)c(Cl)c1	G9a inh 50µM
COc1cccc(Sc2nc(N(C)C)ncc2S(=O)(=O)c2ccc(Cl)cc2)c1	none (no result: CtBP-E1A blk, G9a inh, BAZ2B block, Six1-Eya2 inh)
CC(=O)c1cccc(Nc2nc(-c3sc(N)nc3C)cs2)c1	HP1b binding inh inconclusive, CtBP-E1A blk -77, G9a inh 79µM, BAZ2B block 35µM, Six1-Eya2 inh inconclusive, JMJD2A Tudor inconclusive
Cc1cc(NC(=O)CSc2ccc3nnc(-c4ccc(Cl)cc4)n3n2)no1	G9a inh 22µM
C[C@@H]1NC(=O)[C@H](CCC(=O)O)NC(=O)c2cc([N+](=O)[O-])cc(F)c2NCCC[C@@H](C(N)=O)NC1=O	G9a inh 79µM
Cc1cc(=O)[nH]c2nnc(SCCC(C)C)n12	none (no result: CtBP-E1A blk, Six1-Eya2 inh)
Cc1cccc([C@H]2[C@@H]3C=CC(C)C[C@@H]3C(=O)N2Cc2ccccc2)c1 (some centres undefined)	none (no result: HP1b binding inh, CtBP-E1A blk, BAZ2B block, Six1-Eya2 inh, JMJD2A Tudor)
CCc1n[nH]c(=S)n1/N=C/c1ccccn1	HP1b binding inh inconclusive, BAZ2B block 50µM, JMJD2A Tudor 7.9µM
COc1ccc(NC(=O)c2cccc(NC3=NC4CS(=O)(=O)CC4S3)c2)cc1Cl (centres undefined)	none
COc1ccc(C(C#N)=C2C=C(Cl)C(=NO)C=C2Cl)cc1	none (no result: HP1b binding inh, G9a inh, BAZ2B block, JMJD2A Tudor)
O=C(CNC(=O)c1ccccc1)OCC(=O)c1ccc2ccccc2c1	none (no result: CtBP-E1A blk, G9a inh, BAZ2B block, Six1-Eya2 inh)
COC/C=C/C1=CC2=CC(=O)C(C)(OC(=O)c3cnc4ccccc4n3)C(=O)C2=CN1C1CCCCC1 (centres undefined)	G9a inh 40µM, BAZ2B block inconclusive (no result: HP1b binding inh, CtBP-E1A blk, Six1-Eya2 inh, JMJD2A Tudor)
CCOC(=O)C1=C(C)N(c2ccccc2)C(=O)/C1=C\c1cccs1	HP1b binding inh 28µM, G9a inh inconclusive, BAZ2B block 10µM, JMJD2A Tudor inconclusive
COC(=O)c1ccc(NC(=O)c2nc(S(=O)(=O)Cc3cccc(C)c3)ncc2Cl)cc1	none
O=C(NCc1cccnc1)c1cc(C2CCCN(C(=O)c3cccs3)C2)on1 (centres undefined)	none (no result: HP1b binding inh, G9a inh, BAZ2B block, JMJD2A Tudor)
COc1ccc(C(=O)CSc2nncn2C)cc1	G9a inh inconclusive
CC(=C/c1ccccc1)/C=N/n1c(C)n[nH]c1=S	JMJD2A Tudor 31.6µM (no result: CtBP-E1A blk, G9a inh)
Cc1c(C(=O)Oc2ccc(-c3cnc4ccccc4n3)cc2)cccc1[N+](=O)[O-]	G9a inh 20µM
O=C(Nc1ccccc1C(=O)Nc1ccccc1C(=O)O)c1ccccc1	CtBP-E1A blk -67, Six1-Eya2 inh -81
COc1cc(-c2nnc3sc(-c4ccco4)nn23)cc(OC)c1OC	JMJD2A Tudor inconclusive
S=c1[nH]nc(-c2ccc(Cl)cc2)n1/N=C/c1ccco1	G9a inh 0.89µM, JMJD2A Tudor 40µM
NNC(=S)NCc1ccco1	JMJD2A Tudor 89µM
CCOc1ccc(-c2nn(CC(=O)NC3CCCCC3)c3c2cnc2ccc(C)cc23)cc1	none (no result: CtBP-E1A blk, Six1-Eya2 inh)
Cc1occc1C(=O)NCCCCNC(=O)c1ccoc1C	none
Cc1nc2ccc(NC(=O)c3cc([N+](=O)[O-])cc([N+](=O)[O-])c3Cl)cc2s1	HP1b binding inh inconclusive, G9a inh 6.31µM, BAZ2B block inconclusive, JMJD2A Tudor 56.2µM
Cc1[nH]n(-c2ccccc2)c(=O)c1C=NCCc1ccccc1	none (no result: CtBP-E1A blk)
COc1ccccc1CCNC(=O)CSc1nnc2ccc(-c3ccncc3)nn12	G9a inh 50µM
CCC(=O)Nc1sc(C(=O)OC)c(C)c1C(=O)OC	G9a inh 28µM
NC1=NC(=O)C(CC(=O)Nc2ccc3c(c2)OCO3)S1 (centres undefined)	G9a inh 50µM
CC(C)(C)OC(=O)N[C@@H](CC(=O)OCc1ccccc1)C(=O)O	JMJD2A Tudor 50µM
CN1CCN(c2ccc(-c3cccc(NC(=O)COc4ccccc4)c3)nn2)CC1	G9a inh inconclusive
COc1ccccc1NC(=O)Cn1c(=O)n(Cc2cccs2)c(=O)c2cccnc21	none (no result: CtBP-E1A blk, Six1-Eya2 inh)
O=C(CNC(=O)c1ccc(Cl)cc1Cl)OCCOc1ccccc1	none
COc1ccc([N+](=O)[O-])cc1/C=N/NC(=O)Cc1ccccc1	none (no result: CtBP-E1A blk)
O=C1NC2c3c(I)sc(I)c3C(=O)C2O1 (centres undefined)	none (no result: G9a inh, BAZ2B block)
